Experimental data taken from PubChem BioAssay (NCATS).
Results filed as inconclusive are left out. A call without a number means that no potency is given here. Active and inactive are the calls of the source. Calls come from the whole dose curve; as a rule, active = well fitted cell-killing curve with a large enough effect; inconclusive = small, poorly fitted or top-dose-only effect; inactive = flat fitted curve, though single readings scatter.

Assay: Cell Viability - LYMP1-002 - Assay at 16 hr (AID 948)
Settings: LYMP1-002 lymphoblastoid cell viability; series mostly up to 92.2 µM
Description: NIH Chemical Genomics Center [NCGC]
NIH Molecular Libraries Screening Centers Network [MLSCN]
National Institutes of Environmental Health Sciences [NIEHS]
National Toxicology Program [NTP]
We have developed a 1536-well cell-based assay for quantitative high throughput screening (qHTS) against a number of cell lines to determine in vitro cytotoxicity of small molecules. This particular assay uses a human lymphoblastoid cell line (LYMP1-002) purchased from Coriell Institute for Medical Research.
NCGC Assay Protocol Summary:
The CellTiter-Glo luminescent cell viability assay (Promega) is a homogeneous method to measure the number of viable cells in culture. The end point readout of this assay is based on quantitation of intracellular ATP, an indicator of metabolic activity, using the luciferase reaction. Luciferase catalyzes the oxidation of beetle Luciferin to oxyluciferin and light in the presence of ATP. The luminescent signal is proportional to amount of ATP present.
Using the CellTiter-Glo luminescent cell viability assay, the amount of cellular ATP was measured in the lymphoblastoid cell line with complete culture medium following compound treatment for 16 hours. The assay was performed in opaque white Kalypsys 1536-well plates. In the screen, tetraoctylammonium bromide was used as positive control. Library compounds were measured for their ability to cause acute toxicity in the cell line, as reflected by a decrease in intracellular ATP levels, in a concentration-dependent manner. […] AC50 values were determined from concentration-response data modeled with the standard Hill equation.
qHTS protocol for CellTiter Glo lymphoblastoid cellular assay
[Step] [Parameter] [Value] [Description]
1. Reagent; 5 uL; 2500 lymphoblastoid cells/well
2. Time; 5 hr; 37 C incubation
4. Controls; 23 nL; Tetraoctylammonium bromide 6.4pM to 92 uM
5. Time; 16 hr; 37 C incubation
6. Reagent; 5 uL; CellTiter Glo reagent
7. Time; 30 min; Room Temperature
8. Detection; Luminescence; Viewlux plate reader
Keywords: cell viability, cytotoxicity, lymphoblastoid cell line, luminescence, NTPHTS, NTPHTS_NCGC, NIEHS, DSSTox, MLSMR, MLSCN, NIH Roadmap, qHTS, NCGC
Potency is the fitted concentration of half-maximal effect.

| Structure (SMILES) | Potency |
| --- | --- |
| NC(=O)c1ncn([C@@H]2O[C@H](CO)[C@@H](O)[C@H]2O)n1 | inactive |
| Oc1cccc(O)c1 | inactive |
| CN(C)CCC=C1c2ccccc2CCc2ccccc21 | inactive |
| [Cl][In]([Cl])[Cl] | inactive |
| NC(=O)N/N=C/c1ccc([N+](=O)[O-])o1 | inactive |
| CC1(C)[C@@H]2CC[C@@]1(C)C(=O)C2 | inactive |
| CCCCOC(=O)c1ccc(O)cc1 | inactive |
| COc1ccccc1O | inactive |
| Cc1cc2nc3c(=O)[nH]c(=O)nc-3n(C[C@H](O)[C@H](O)[C@H](O)CO)c2cc1C | inactive |
| CCCCCCCCCCCCOS(=O)(=O)O | inactive |
| NCCNCCNCCN | inactive |
| Cc1c(O)cccc1C(=O)N[C@@H](CSc1ccccc1)[C@H](O)CN1C[C@H]2CCCC[C@H]2C[C@H]1C(=O)NC(C)(C)C | 50.1 µM (active) |
| NCCNCCNCCNCCN | inactive |
| CC12CCC(CC1)C(C)(C)O2 | inactive |
| O=C1c2c(O)cccc2Cc2cccc(O)c21 | inactive |
| O=C1O[C@H]([C@@H](O)CO)C(O)=C1O | inactive |
| Nc1ccc(S(=O)(=O)Nc2nccs2)cc1 | inactive |
| Cc1cc(CC(=O)O)n(C)c1C(=O)c1ccc(Cl)cc1 | inactive |
| C[C@]12C[C@H](O)[C@H]3[C@@H](CCC4=CC(=O)CC[C@@]43C)[C@@H]1CC[C@@H]2C(=O)CO | inactive |
